Source: PubChem
Hits are enriched below; roughly 2.9% of the tested compounds scored in any of these assays.
ERa SRC1 inh – ERα–SRC-1 coactivator interaction inhibitors, primary screen, biochemical, TR-FRET, ERα LBD, estradiol-bound; Estrogen receptor (Homo sapiens), P03372; TR-FRET ER-alpha LBD / SRC-1 peptide; inhibition, % at 25.6 µM; actives 1.7% (n = 86,000); AID 629, 2007; in the data active = inhibition above about 50%;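 also: 0% = receptor plus peptide control and 100% = peptide only without receptor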
MRP reversal – reversal of MRP1-mediated doxorubicin resistance, primary screen, H69AR cells, doxorubicin co-treatment; H69AR cells + 2 uM doxorubicin, CellTiter-Glo, 72 h; differential viability (reversal), % at 10 µM; actives 0.04% (n = 85,000); AID 602, 2007;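 active = viability drop by adding the cancer drug above about 55%, with treated viability meeting a 40% cutoff, limit read from the data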;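 also: viability without doxorubicin minus viability with 2 µM doxorubicin for each compound; larger differential means the compound sensitizes cells more to doxorubicin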
ERa coact pot – enhancers of ERα–SRC-1 coactivator binding, primary screen, biochemical, TR-FRET, ERα LBD, low estradiol. Estrogen receptor (Homo sapiens), P03372. TR-FRET ERalpha-LBD/SRC-Cy5 coactivator binding, 2 h; 100 = basal binding, no effect. coactivator binding (% of control), % at 25.6 µM. actives 1.3% (n = 86,000); in the data active = activity above about 200%;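 also: binding measured in presence of low estradiol as agonist stimulus; 0% = peptide alone without receptor and 100% = receptor with peptide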
Smad3 inh – Smad3/FoxH1 peptide binding inhibitors, primary screen, biochemical, TR-FRET; TR-FRET Smad3/Dy647-FoxH1 peptide binding, europium anti-His; inhibition, % at 25 µM; AID 630, 2007; actives 0.29% (n = 88,000);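 active = compounds that reduce the energy-transfer binding signal between the protein and its labelled peptide by more than half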;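 also: 0% = Smad3 plus labelled peptide maximal FRET and 100% = peptide-only background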
Target sequence (P84022 whole entry, looked up): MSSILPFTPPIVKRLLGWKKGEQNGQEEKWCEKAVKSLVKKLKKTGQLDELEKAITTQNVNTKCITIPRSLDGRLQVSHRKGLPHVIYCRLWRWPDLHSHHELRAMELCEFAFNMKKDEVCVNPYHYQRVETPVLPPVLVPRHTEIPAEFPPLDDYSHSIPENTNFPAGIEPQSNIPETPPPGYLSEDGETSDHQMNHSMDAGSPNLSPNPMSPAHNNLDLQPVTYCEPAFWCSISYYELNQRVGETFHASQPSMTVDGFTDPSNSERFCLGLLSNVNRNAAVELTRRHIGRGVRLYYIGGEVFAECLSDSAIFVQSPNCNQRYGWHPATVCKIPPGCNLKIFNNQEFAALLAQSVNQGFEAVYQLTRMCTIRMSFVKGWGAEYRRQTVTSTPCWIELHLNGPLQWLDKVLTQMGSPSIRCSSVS
ERb SRC1 inh – inhibitors of ERβ-SRC1 coactivator interaction, primary screen, biochemical, TR-FRET, ERβ LBD, SRC-1 peptide | actives 1.3% (n = 86,000) | Estrogen receptor beta (Homo sapiens), Q92731 | inhibition, % at 25.6 µM | TR-FRET ER-beta LBD / SRC1-Cy5 peptide binding; receptor agonist-loaded with 1 µM estradiol;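 active = compounds whose percent inhibition of the receptor-coactivator binding signal exceeds about 50% in the single-dose screen, limit read from the data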;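 also: 0% = receptor plus peptide wells without compound and 100% = peptide-only wells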
MRP1 act – H69AR viability gain despite doxorubicin, primary screen, MRP-1 activator project, H69AR cells, CellTiter-Glo; viability rescue; viability increase, % at 10 µM; actives 0.61% (n = 140,000);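 active = viability gain under doxorubicin at or above a set limit, the compound median plus 3 SD, cut at about 4.7% in these data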;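 also: MRP-1 overexpressing cells given doxorubicin 25 µM after compound pretreatment; 18-22 h compound pretreatment then 72 h with doxorubicin before readout; 0% = doxorubicin-only wells and 100% = vehicle-treated cells without doxorubicin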
Numbers without * were called inactive; x = no result given; [ ] = dose if it differs, or a comment.

SMILES	ERa SRC1 inh	MRP reversal	ERa coact pot	Smad3 inh	ERb SRC1 inh	MRP1 act
NC(N)=NC(N)=Nc1ccc(S(N)(=O)=O)cc1	x	x	x	-6	x	x
Cc1ccc(C)c(OCC(=O)Nc2ccc(S(=O)(=O)Nc3ccccn3)cc2)c1	x	x	x	x	x	0
COC(=O)N1CC(C)N(C(=O)OC)CC1C (centres undefined)	-6	7	113	1	0	-1
O=C(Nc1ccc2c(c1)nc1n2CCN(C2CCCCC2)C1)c1ccco1	61*	8	43	6	53*	x
Cc1ccc(S(=O)(=O)N2CCC(C(=O)N[C@@H](C)C(=O)Nc3ccc4c(c3)OCO4)CC2)cc1	6	1	77	-7	10	6.2*
COc1ccc(CC(=O)Nc2nc(-c3cccc([N+](=O)[O-])c3)cs2)cc1	x	x	x	x	x	2
CCOc1cccc2cc(C(=O)Nc3ccccc3-c3ccccc3)c(=O)oc12	x	x	x	x	x	-1
COc1ccc(-c2nn(C)c3sc(C(=O)NCc4ccco4)cc23)cc1OC	80*[fluorescence artefact?]	-20	64	0	59*[fluorescence artefact?]	-3
O=C(NCc1ccccn1)c1ccc(/C=N/O)nc1	1	3	92	0	66*[fluorescence artefact?]	-1
COC(=O)C1=C(N)c2c(F)cccc2C1(C#N)c1ccc(F)cc1 (centres undefined)	-2	2	86	-14	-2	-2
CSc1nc(N(CCO)CCO)c2sc3nc(-c4ccco4)c4c(c3c2n1)CCC4	81*[fluorescence artefact?]	-3	52	32	83*[fluorescence artefact?]	-3
CCSc1nnc(NC(=O)c2ccc(Br)s2)s1	8	10	396*[fluorescence artefact?]	19	28	1
COC(=O)c1ccccc1NC(=O)c1sc(N)nc1C	10	18	103	3	4	0
Cc1cccc(S(=O)(=O)c2c(N)n(Cc3ccco3)c3nc4ccccc4nc23)c1	47	5	88	14	61*	-1
CCC(C)NS(=O)(=O)c1ccc(OCC(=O)N2CCCC2)cc1 (centres undefined)	14	10	98	-14	17	2
O=C(NCc1ccco1)C(=O)NCC1OCCCN1S(=O)(=O)c1ccccc1 (centres undefined)	x	x	x	x	x	-2
Cc1ccc(C2c3c(oc4ccccc4c3=O)C(=O)N2CCCN2CCOCC2)o1 (centres undefined)	-1	2	103	4	-1	-1
CCOCCCNC(=O)c1c[nH]c2ccc(S(=O)(=O)Nc3cccc(OC)c3)cc2c1=O	53*	8	32	12	16	4
C[N+](C)([O-])Cc1cc(-c2ccccc2)ccc1O	x	x	x	10	x	x
O=C1OC(Nc2ccccn2)c2ccccc21 (centres undefined)	-14	-17	98	-6	-4	32*
C=CCn1c(SCC(=O)Nc2ccc3c(c2)OCO3)nc2ccccc2c1=O	-1	17	105	6	98*[fluorescence artefact?]	-3
COc1nnc(-c2ccc(C(=O)N3C[C@@H]4C[C@H](C3)c3cccc(=O)n3C4)cc2)c2ccccc12	29	3	340*	6	16	-2
Cc1ccc2oc(-c3ccccc3)nc2c1	-4	8	98	6	-8	-2
COc1ccc(-c2nnc3sc(C(C)N4C(=O)c5ccccc5C4=O)nn23)cc1 (centres undefined)	-6	4	108	2	-14	1
CO[C@@H](NC(N)=O)C(=O)O	x	x	x	0	x	x
SMILES	ERa SRC1 inh	MRP reversal	ERa coact pot	Smad3 inh	ERb SRC1 inh	MRP1 act
S=c1[nH]nc(-c2cc(-c3ccco3)[nH]n2)n1-c1ccccc1Cl	33	-20	43	1	50*	-4
O=C(NCCc1ccccc1)C(=O)c1c(-c2ccccc2)cc2ccccn12	x	x	x	x	x	8.3*
N#Cc1c(SCc2cccc(Cl)c2)sc(C(=O)c2ccccc2)c1N	-3	-19	73	4	11	-1
CC1=C(C(=O)Nc2ccc(C)cn2)C(c2cnn(C)c2)C2=C(CCCC2=O)N1 (centres undefined)	x	x	x	x	x	2
O=C1C2C(c3ccccc3)(C(=O)N1c1ccc(Cl)cc1)C2(c1ccccc1)c1ccccc1 (centres undefined)	x	x	x	x	x	2
C/C=C/COC(=O)c1[nH]c2c(c1C)C(=O)CC(c1ccco1)C2 (centres undefined)	59*	-17	81	-3	55*	-4
Cn1c(SCC(=O)Nc2ccccc2F)nnc1-c1cc2ccccc2o1	-40	-4	597*[fluorescence artefact?]	-76	6	-1
O=C(O)C(Cc1ccccc1)Cc1ccccc1	x	x	x	-3	x	x
Cc1cc(C(=O)Nc2nnc(C3CCCCC3)s2)cs1	3	14	111	-1	-4	0
CC(=O)Nc1ccc2c(c1)/C(=C/c1ccc([N+](C)(C)C)cc1)c1ccccc1-2	x	x	x	93*	x	x
CCC1CCCCN1C(=O)c1c[nH]c2ccc(S(=O)(=O)N(C)c3ccc(Cl)cc3)cc2c1=O (centres undefined)	58*[fluorescence artefact?]	7	26	20	14	-2
CC(C)=C[C@H]1[C@H](COC(=O)c2ccccc2Cl)C1(C)C	x	x	x	-3	x	x
Cc1ccc(-c2cc(C(=O)O)c3cc(Br)ccc3n2)o1	x	x	x	x	x	-2
COc1ccc(C(c2nnnn2CCc2ccccc2)N2CCN(C3CCCC3)CC2)cc1OC (centres undefined)	-1	14	102	-2	93*[fluorescence artefact?]	-1
CN(CC(=O)NCCC1=CCCCC1)S(=O)(=O)c1ccc2c(c1)c(=O)n(C)c(=O)n2C	7	-4	111	2	14	-2
CCOC(=O)c1c(NC(=O)CSc2nnc(-c3ccc(OC)cc3)o2)sc2c1CCC2	35	-26	116	-3	15	x
O=C(CSc1nc(-c2ccc(F)cc2)cs1)NC(=O)NCc1ccco1	53*	10	73	2	42	-4
CCOC(=O)c1[nH]c(C)c(C(=O)N2CCN(C(=O)OCC)CC2)c1CC	99*[fluorescence artefact?]	8	114	5	-4	-1
Cc1ccc(C(=O)COc2ccccc2-c2ccccc2)cc1C	x	x	x	x	x	5.0*
c1ccc(N2CCN(c3nc(-c4cccs4)nc4ccccc34)CC2)cc1	x	x	x	x	x	7.3*
CN(c1ccc(F)cc1)S(=O)(=O)c1ccc2[nH]cc(C(=O)O)c(=O)c2c1	55*[fluorescence artefact?]	16	47	10	27	-2
O=C(O)c1[nH]c2ccccc2c1-c1ccccc1	20	8	80	80*[fluorescence artefact?]	3	-1
CC(/C=C/c1ccc2c(c1)OCO2)=N/NC(=O)C1COc2ccccc2O1 (centres undefined)	x	x	x	x	x	-2
O=C1OC(Nc2ncccn2)c2ccccc21 (centres undefined)	1	24	109	26	-3	-1
CC(C)(CCc1nc2ccccc2[nH]1)C(=O)O	x	x	x	-6	x	x
CCCSc1nn2c(=O)c3ccccc3nc2s1	x	x	x	x	x	-3
O=C(CSc1ncnc2c1oc1ccccc12)Nc1cccc(C(F)(F)F)c1	24	1	188	6	19	-3
Cc1noc(C)c1CSCC(=O)OCC(=O)Nc1sccc1C#N	55*[fluorescence artefact?]	-5	54	11	54*	0
